SKN-1 inh: inhibitors of C. elegans SKN-1; C. elegans VP596 Pgst-4::GFP/RFP ratio, acrylamide-induced, 24 h; inhibition, % at 21.8 µM; 360,000 tested, 0.49% active; AID 624304;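 active = interference check ratio from 0.5 to 1.5 plus GFP to RFP signal ratio inhibition reaching or exceeding a fixed threshold, cut at about 30% in these data, passing the limit was not always enough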
MEKK2 mut-MEK5: signal of MEK5 binding to mutant human MEKK2 PB1 domain; bead flow cytometry, Alexa488-MEK5 binding to MEKK2 mutant; 290,000 tested, 0.35% active; percent response, % at 10 µM; in the data active = percent response above about 24%, passing the limit was not always enough
MEKK2 WT-MEK5: raises or lowers MEK5 binding to wildtype human MEKK2 PB1 domain. binding response (% of control), % at 10 µM. bead flow cytometry, Alexa488-MEK5 binding to MEKK2 WT; actives lie on both sides. Q9Y2U5. 290,000 tested, 1.1% active. AID 1531; in the data active = binding response below about 67% or above about 130%
MEKK3 PB1 HTS: raises or lowers MEK5 binding to the human MEKK3 PB1 domain; bead-based flow cytometry, Alexa488-MEK5 binding to MEKK3; actives lie on both sides; 0 = blocked by unlabeled MEK5, 100 = vehicle; binding response (% of control), % at 10 µM; 290,000 tested, 1.4% active;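 active = binding response more than 3 SD above or below the average of its plate-row segment, actives on both sides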;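 note: Alexa488 bead fluorescence after subtracting the streptavidin-only scavenger bead signal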
Target sequence (Q99759 whole entry, looked up, the tested form may be a part): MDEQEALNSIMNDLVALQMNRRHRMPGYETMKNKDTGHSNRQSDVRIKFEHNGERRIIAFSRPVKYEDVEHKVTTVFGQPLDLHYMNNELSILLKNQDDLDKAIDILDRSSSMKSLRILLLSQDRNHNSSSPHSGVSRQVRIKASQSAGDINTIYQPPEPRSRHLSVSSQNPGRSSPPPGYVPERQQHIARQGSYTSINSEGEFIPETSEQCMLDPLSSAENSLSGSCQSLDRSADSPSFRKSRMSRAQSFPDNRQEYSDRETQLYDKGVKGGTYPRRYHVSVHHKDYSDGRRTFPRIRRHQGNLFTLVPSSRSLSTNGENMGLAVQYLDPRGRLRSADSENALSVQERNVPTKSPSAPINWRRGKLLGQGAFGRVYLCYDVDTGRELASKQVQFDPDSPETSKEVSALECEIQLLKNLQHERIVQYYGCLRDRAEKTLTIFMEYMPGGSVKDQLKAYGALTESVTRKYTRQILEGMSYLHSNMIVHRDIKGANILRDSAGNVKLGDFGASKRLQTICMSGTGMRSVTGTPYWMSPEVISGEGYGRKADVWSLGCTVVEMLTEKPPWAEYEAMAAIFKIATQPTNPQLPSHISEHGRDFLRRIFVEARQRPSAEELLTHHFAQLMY
NRP1-CendR mod: modulators of CendR peptide binding to human neuropilin-1; AID 602438; 360,000 tested, 0.85% active; FAM-RPARPAR peptide binding to NRP-1, fluorescence polarization; O14786; inhibition, % at 25 µM;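 active = inhibition or corrected inhibition above about 18%, plus a signal ratio from 0.5 to 1.5, limit read from the data, passing the limit was not always enough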
A number is an active result; ! = a repeat was not active; [ ] = dose if it differs, or a comment. In the library only some 3.2% were active in any assay of this set; here they are far more common.

Screening CCOc1ccc(N(CC(=O)N2CCC(Cc3ccccc3)CC2)S(C)(=O)=O)cc1 returned SKN-1 inh inactive, MEKK2 mut-MEK5 inactive, MEKK2 WT-MEK5 inactive, MEKK3 PB1 HTS inactive and NRP1-CendR mod 29.
For CCOc1ccc(NC(=O)CN(C)C2=NS(=O)(=O)c3ccccc32)cc1 the results were SKN-1 inh inactive and NRP1-CendR mod inactive.
For O=C(Cc1ccc([N+](=O)[O-])cc1)N/N=C/c1ccccc1F the results were SKN-1 inh inactive, MEKK2 mut-MEK5 inactive, MEKK2 WT-MEK5 inactive, MEKK3 PB1 HTS inactive and NRP1-CendR mod inactive.
Screening CCOC(=O)c1sc(NC(=O)CN2CC(C)OC(C)C2)nc1C (stereo not drawn) returned SKN-1 inh 35, MEKK2 mut-MEK5 inactive, MEKK2 WT-MEK5 inactive, MEKK3 PB1 HTS inactive and NRP1-CendR mod inactive.
Screening C=CCn1c(-c2ccccc2)ccc(C#N)c1=O returned SKN-1 inh 65, MEKK2 mut-MEK5 inactive, MEKK2 WT-MEK5 inactive, MEKK3 PB1 HTS inactive and NRP1-CendR mod inactive.
CCOC(=O)N1CCN(C(=O)c2c[nH]c3ccc(S(=O)(=O)N(C)c4ccc(OCC)cc4)cc3c2=O)CC1 was read as SKN-1 inh inactive, MEKK2 mut-MEK5 inactive, MEKK2 WT-MEK5 inactive, MEKK3 PB1 HTS inactive and NRP1-CendR mod inactive.
For CCCCNC(=O)c1c(CSc2ccc(Cl)cc2)noc1C(=O)NCCC the results were SKN-1 inh inactive and NRP1-CendR mod 30.7.
CC(C)=CCC/C(C)=C/CNC(=O)CC1C[C@H](C(=O)N(C(C)C)C(C)C)[C@@]2(C)c3[nH]c4ccccc4c3CCN2C1=O (stereo partly drawn) was read as SKN-1 inh inactive and NRP1-CendR mod inactive.
For O=[N+]([O-])c1ccc(Nc2nccc(Cl)n2)cc1 the results were SKN-1 inh 44.5 and NRP1-CendR mod inactive.
`Cc1ccc(S(=O)(=O)N(C)C)cc1NC(=O)COC(=O)c1ccc2c(c1)OCO2` gave SKN-1 inh inactive, MEKK2 mut-MEK5 inactive, MEKK2 WT-MEK5 inactive, MEKK3 PB1 HTS inactive and NRP1-CendR mod 36.7.
Screening O=C(CSc1n[nH]c(=O)[nH]c1=O)Nc1ccc(Br)cc1Br returned SKN-1 inh inactive and NRP1-CendR mod 31.
For c1ccc(-c2csc(Nc3ccc4c(c3)OCO4)n2)cc1 the results were SKN-1 inh inactive and NRP1-CendR mod 24.
`Cc1cccc(CN2CCN(C3CN(CCc4ccccc4)S(=O)(=O)C3)CC2)c1` (stereo not drawn) gave SKN-1 inh inactive and NRP1-CendR mod inactive.
For N/C(=N\OC(=O)c1ccc(Cl)cc1Cl)c1ccccc1 the results were SKN-1 inh 56, MEKK2 mut-MEK5 inactive, MEKK2 WT-MEK5 inactive, MEKK3 PB1 HTS inactive and NRP1-CendR mod inactive.
CCc1ccc(CNC(=O)C2CCCN(S(=O)(=O)N3CC(C)CC(C)C3)C2)cc1 (stereo not drawn) was read as SKN-1 inh inactive, MEKK2 mut-MEK5 inactive, MEKK2 WT-MEK5 inactive, MEKK3 PB1 HTS inactive and NRP1-CendR mod 22.
Cc1c(Cl)c(C(F)(F)F)nn1CC(=O)NN was read as SKN-1 inh inactive, MEKK2 mut-MEK5 inactive, MEKK2 WT-MEK5 inactive, MEKK3 PB1 HTS inactive and NRP1-CendR mod inactive.
Screening COc1ccc2c(c1)c(C(=O)N/N=C/c1ccc(Br)cc1)c(C)n2C returned SKN-1 inh inactive, MEKK2 mut-MEK5 inactive, MEKK2 WT-MEK5 inactive, MEKK3 PB1 HTS inactive and NRP1-CendR mod 26.
For COc1ccc(-c2cn(CC[C@@H]3CC[C@H](NC(=O)Cc4ccccn4)[C@@H](CO)O3)nn2)cc1 the results were SKN-1 inh inactive and NRP1-CendR mod inactive.
For COC(=O)N(C)c1nc2ccccc2s1 the results were SKN-1 inh inactive, MEKK2 mut-MEK5 inactive, MEKK2 WT-MEK5 inactive, MEKK3 PB1 HTS inactive and NRP1-CendR mod inactive.
For CC1CCN(CC(=O)Nc2cccc(C(=O)Nc3cccc(C(F)(F)F)c3)c2)CC1 the results were SKN-1 inh 44, MEKK2 mut-MEK5 inactive, MEKK2 WT-MEK5 inactive, MEKK3 PB1 HTS inactive and NRP1-CendR mod inactive.
For O=S1(=O)CC(O)C(O)CS1 (stereo not drawn) the results were SKN-1 inh inactive and NRP1-CendR mod inactive.
Screening C/C(=N/OCc1ccc(Br)cc1)c1ccccn1 returned SKN-1 inh 54, MEKK2 mut-MEK5 inactive, MEKK2 WT-MEK5 inactive, MEKK3 PB1 HTS inactive and NRP1-CendR mod inactive.
For Cc1ccccc1NC(=S)Nc1cccc2cnccc12 the results were SKN-1 inh inactive, MEKK2 mut-MEK5 inactive, MEKK2 WT-MEK5 inactive, MEKK3 PB1 HTS inactive and NRP1-CendR mod inactive.
For CCOC(=O)c1c(-c2cccs2)csc1NC(C)=O the results were SKN-1 inh inactive, MEKK2 mut-MEK5 inactive, MEKK2 WT-MEK5 inactive, MEKK3 PB1 HTS inactive and NRP1-CendR mod inactive.
Screening O=C(CSc1nnc(CNC(=O)c2ccco2)o1)Nc1cccc(F)c1 returned SKN-1 inh inactive, MEKK2 mut-MEK5 inactive, MEKK2 WT-MEK5 inactive, MEKK3 PB1 HTS inactive and NRP1-CendR mod 19.4.
`Cc1ccc(C(=O)Nc2nc(=O)[nH]s2)cc1` gave SKN-1 inh inactive, MEKK2 mut-MEK5 inactive, MEKK2 WT-MEK5 inactive, MEKK3 PB1 HTS inactive and NRP1-CendR mod 17!.
`CC(C)C(=O)N1CCC1(C)C(=O)NCc1ccc(C(C)(C)C)cc1` (stereo not drawn) gave SKN-1 inh inactive and NRP1-CendR mod inactive.
For Cc1[nH]c(=O)[nH]c(=O)c1S(=O)(=O)Nc1cccc([N+](=O)[O-])c1C the results were SKN-1 inh inactive, MEKK2 mut-MEK5 inactive, MEKK2 WT-MEK5 inactive, MEKK3 PB1 HTS inactive and NRP1-CendR mod inactive.
Screening COc1ccc(CN2CCN(Cc3ccco3)CC2)cc1 returned SKN-1 inh 40, MEKK2 mut-MEK5 inactive, MEKK2 WT-MEK5 inactive, MEKK3 PB1 HTS inactive and NRP1-CendR mod inactive.
O=C(Nc1cccc(S(=O)(=O)NC2=NCCCCC2)c1)c1ccc(Cl)cc1 was read as SKN-1 inh inactive and NRP1-CendR mod inactive.
For O=C(Nc1ccccc1)OCCc1ccccn1 the results were SKN-1 inh inactive and NRP1-CendR mod inactive.
O=S(=O)(NNc1ncc(C(F)(F)F)cc1Cl)c1ccccc1 was read as SKN-1 inh inactive and NRP1-CendR mod inactive.

Screening results from PubChem BioAssay.
